# From the supplement of paper PMC6555819
# Assays:
# Test in all cases: PBM binding z-score (relative to random genomic background probes); higher = stronger binding; sequences stand for … in GC…GCGATTGACAGCGTAGAATGAAGG
# [1] = tested on: FXR:RXRa (NR concentration 270 nM, RXRa partner concentration 90 nM)
# Method in brief: (§1)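 Each nuclear receptor dimer, without ligand, was incubated for 1 h on custom Agilent 4×180K protein-binding microarrays. Binding was detected with antibodies against each partner (one per run), and scanned fluorescence was regression-normalized. The binding z-scores are referenced to random human genomic background probes.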
# [2] = tested on: LXRa:RXRa (NR concentration 270 nM, RXRa partner concentration 90 nM)
# Method in brief: as §1
# [3] = tested on: LXRa homodimer (NR concentration 270 nM)
# Method in brief: as §1
# [4] = tested on: LXRb:RXRa (NR concentration 270 nM, RXRa partner concentration 90 nM)
# Method in brief: as §1
# [5] = tested on: LXRb homodimer (NR concentration 270 nM)
# Method in brief: as §1
# [6] = tested on: PPARa:RXRa (NR concentration 270 nM, RXRa partner concentration 90 nM)
# Method in brief: as §1
# [7] = tested on: PPARg:RXRa (NR concentration 180 nM, RXRa partner concentration 90 nM)
# Method in brief: as §1
# [8] = tested on: PPARg:RXRa 270nM:90nM, anti-RXR (NR concentration 270 nM, RXRa partner concentration 90 nM)
# Method in brief: as §1
# [9] = tested on: PPARg:RXRa 30nM:10nM, anti-RXR (NR concentration 30 nM, RXRa partner concentration 10 nM)
# Method in brief: as §1
# [10] = tested on: PPARg:RXRa 90nM:30nM, anti-RXR (NR concentration 90 nM, RXRa partner concentration 30 nM)
# Method in brief: as §1
# [11] = tested on: PPARg:RXRa DBDmut IVT, anti-RXR (DBD mutation: RXRa K156A/R161A, NR concentration 270 nM, RXRa partner concentration 90 nM)
# Method in brief: as §1
# [12] = tested on: PPARg:RXRa IVT, anti-PPARg (NR concentration 270 nM, RXRa partner concentration 90 nM)
# Method in brief: as §1
# [13] = tested on: PPARg DBDmut:RXRa IVT, anti-PPARg (DBD mutation: PPARg1 K132A/R137A, NR concentration 270 nM, RXRa partner concentration 90 nM)
# Method in brief: as §1
# [14] = tested on: PPARg DBDmut IVT, anti-PPARg (DBD mutation: PPARg1 K132A/R137A, NR concentration 270 nM)
# Method in brief: as §1
# [15] = tested on: PPARg homodimer (NR concentration 180 nM)
# Method in brief: as §1
# [16] = tested on: PXR:RXRa (NR concentration 270 nM, RXRa partner concentration 90 nM)
# Method in brief: as §1
# [17] = tested on: PXR homodimer (NR concentration 270 nM)
# Method in brief: as §1
# [18] = tested on: RARa:RXR (NR concentration 270 nM, RXRa partner concentration 90 nM)
# Method in brief: as §1
# [19] = tested on: RARa homodimer (NR concentration 270 nM)
# Method in brief: as §1
# [20] = tested on: RARb:RXRa (NR concentration 270 nM, RXRa partner concentration 90 nM)
# Method in brief: as §1
Sequence,PBM binding z-score [1],PBM binding z-score [2],PBM binding z-score [3],PBM binding z-score [4],PBM binding z-score [5],PBM binding z-score [6],PBM binding z-score [7],PBM binding z-score [8],PBM binding z-score [9],PBM binding z-score [10],PBM binding z-score [11],PBM binding z-score [12],PBM binding z-score [13],PBM binding z-score [14],PBM binding z-score [15],PBM binding z-score [16],PBM binding z-score [17],PBM binding z-score [18],PBM binding z-score [19],PBM binding z-score [20]
TCTAGTTGGTCAAAGGTCACACTCTCGAAATGCG,5.93,5.66,3.78,5.32,1.9,6.47,11.1,9.87,10.5,10.6,3.65,6.05,1.12,1.37,5.48,5.85,1.74,7.41,3.43,4.92
AGAATGAGGTTATACGCAGATCAGGGAAGAAAGT,2.11,2.13,-0.247,1.68,-0.102,3.39,1.58,2.01,0.827,1.45,2.73,2.31,1.31,0.997,0.831,1.14,0.481,1.59,0.675,1.52
GCTCGGAGGACAAGGTTAGAGCTTTGTCCGTAGA,-0.181,-0.186,-1.07,-0.329,-0.89,0.169,-0.843,0.0367,-1.07,-0.395,-0.578,-0.435,-1.46,-0.888,-0.772,-0.186,-0.847,-0.266,-1.1,1.45
GTACCAAGGTGAATAGGTCGTTGACGAGTAGGCG,1.08,0.711,-0.12,0.495,-0.439,2.45,1.58,1.84,0.445,1.35,1.8,2.86,0.144,-0.0212,1.04,0.88,0.00593,1.93,-0.182,2.23
CGAACGAAGGCATGAGTTGATAGCAAATGCCGAT,-0.766,-0.753,-0.489,-0.751,-1.09,-0.568,0.575,-0.579,-0.739,-0.741,-0.501,-0.459,-1.26,-0.962,-0.786,-0.575,-0.461,-0.544,-0.843,-0.545
GCTAGCAGGCCCTTTGGGTCACTCAATGACGGGC,-0.0163,-0.0683,-0.519,-0.325,-1.53,0.647,0.157,0.373,-0.568,0.116,-0.306,0.697,-0.724,-0.795,-0.401,-0.203,-0.555,0.51,-0.612,0.879
TAGCCTAGGTCATGGGCCATTATACCACGCGAAC,4.64,3.37,0.43,2.95,0.468,4.24,4.34,4.26,1.44,2.97,1.69,3.57,0.221,-0.316,1.41,1.81,-0.0788,2.65,-0.113,3.98
CCGAGTAGGTTATGGGCCATTCAGGCAACGGTGA,-0.39,0.176,-0.0661,-0.0151,-0.497,1.58,2.14,3.47,1.22,3.06,3.19,2.58,-0.937,-0.608,1.06,-0.326,-0.187,-0.0932,-0.148,0.816
CCTTACGGGTCACTCCAGGTTATTGCATCGGAGT,5,7.62,2.75,5.48,0.61,4.32,3.25,3.54,1.08,2.44,2.64,3.54,0.677,1.01,2.9,5.46,0.3,4.02,1.23,3.56
ATCGAAAGGTCGAAGGTGAGTAGACCCACCCGAA,4.66,3.33,-0.000535,2.34,0.52,4.56,4.92,4.7,1.93,4.2,-0.178,1.89,-0.438,0.456,1.74,2.69,0.121,4.23,0.557,3.83
CGTCAATGTTCAACTAAGGTAACGTAAAGCACGC,0.964,0.0385,0.177,0.536,0.375,0.376,0.538,-0.0311,-0.0519,0.0418,0.201,0.781,0.0203,0.928,0.877,0.252,0.0149,1.05,0.784,0.573
CCAGCCAGGTGAGAAGGTAACTCAGCCTCGATTA,-0.27,-0.406,-0.377,-0.292,-0.967,0.458,0.262,1.03,-0.318,0.318,0.886,0.642,-1.31,-0.676,-0.199,-0.486,-0.622,-0.386,-0.592,0.364
TCGAGAAGGTTAGTCGGGGCATTCAGCCAACATA,0.663,0.631,-0.271,0.863,-0.323,1.32,0.00646,1.2,1.72,1.33,1.32,0.682,-0.513,-0.49,0.545,0.807,0.434,0.664,-0.434,1.36
ACAGACAGGTGATGAAGGTAACTCAAGCTATCAT,-0.102,-0.296,-0.525,-0.0355,-0.354,0.0252,0.537,-0.224,0.113,-0.261,0.0752,0.481,-0.066,0.468,0.000193,-0.188,0.00644,-0.191,0.18,0.252
TCATATAGGTAAACAGGAGAAAGTCCGTAAGTTA,0.871,0.628,-0.02,0.291,-0.116,0.987,1.23,2.26,3.93,3.07,4.08,2.77,0.715,0.615,0.67,0.188,0.377,0.0372,0.767,0.292
